Hits are enriched below; roughly 9.3% of the tested compounds scored in any of these assays.
Rab9 prom act: activates the Rab9 promoter; Potency, µM (titrated, usually from 9.22 µM), for inactives: at the top dose activation, negative = inhibition, most hits filed as activators; 2.8% of 320,000 active; Huh7 Rab9 promoter-luciferase reporter, luminescence, 24 h; further: % of control where 0% means no effect; nearly all actives have a fitted effect of over 60% in size
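Cell-based reporter: Huh7 stable for Rab9 promoter-driven luciferase, plated in reduced-serum medium with 10% FBS at 1500 cells/well, compound-treated 24 h at 37 °C, luminescence read after 10 min reagent.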
ELG1 DNA repair: ELG1-dependent DNA repair inhibition; 2.3% of 330,000 active; Potency, µM (series often up to 46.1 µM), for the others: at the top dose activity change, negative = inhibition, usual class: inhibitors; HEK293T ELG1-luciferase reporter, luminescence, 16 h; DNA damage induced by 5-fluorouridine; AID 504467; further: on the % scale 0 is the no-effect control and ±100 the full control effect; nearly all actives have a fitted effect of over 55% in size
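Overnight (16 hr) co-exposure of 2,000 cells/well to 5-fluorouridine and compound at 37 °C preceded detection. Luciferase was quantified via ONE-Glo luminescence; loss of signal denotes inhibition.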
FLuc modulator: inhibits or activates purified firefly luciferase, miR-21 counter-screen; purified FLuc, Km substrates, luminescence inhibition; Potency, µM (top dose mostly 57.5 µM), inactives show at the top dose activity change, negative = inhibition, actives largely listed as inhibitors; 6.9% of 360,000 active;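 further: plate controls were vehicle for no effect and reference inhibitor for full effect; nearly all actives have a fitted effect of over 55% in size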
Target sequence (P08659 whole entry, looked up): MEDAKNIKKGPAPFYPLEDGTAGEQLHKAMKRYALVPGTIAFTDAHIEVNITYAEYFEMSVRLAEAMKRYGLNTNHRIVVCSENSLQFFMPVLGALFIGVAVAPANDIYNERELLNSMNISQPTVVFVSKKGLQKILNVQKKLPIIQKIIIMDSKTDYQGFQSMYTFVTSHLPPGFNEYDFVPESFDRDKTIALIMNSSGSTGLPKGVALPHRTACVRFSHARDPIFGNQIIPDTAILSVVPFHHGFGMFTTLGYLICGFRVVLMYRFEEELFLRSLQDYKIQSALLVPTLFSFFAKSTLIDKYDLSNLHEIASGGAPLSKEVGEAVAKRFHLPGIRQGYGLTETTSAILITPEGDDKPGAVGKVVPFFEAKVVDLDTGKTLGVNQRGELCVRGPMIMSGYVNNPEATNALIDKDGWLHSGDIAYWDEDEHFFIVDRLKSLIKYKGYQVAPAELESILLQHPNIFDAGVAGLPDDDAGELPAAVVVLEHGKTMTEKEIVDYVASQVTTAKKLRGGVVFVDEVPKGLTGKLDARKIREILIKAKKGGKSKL
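Purified P. pyralis luciferase (10nM final) with 10uM D-luciferin and 10uM ATP (Km levels) in 50mM Tris acetate pH 7.5, 10mM Mg acetate, 0.01% Tween-20, 0.05% BSA; qHTS 6-point titration, ~60 µM downward; luminescence read.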
SMN2 splice enh: increases expression of the SMN2 splice variant. HEK293 SMN2-luciferase splicing reporter, luminescence, 30-36 h. Potency, µM (series often up to 46.1 µM), for inactives: at the top dose activity change, positive = activation, usual class: activators. 2.8% of 210,000 active. AID 1458; further: % of control where 0% means no effect; nearly all actives have a fitted effect of over 55% in size
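HEK293 cells carry an SMN2 minigene-luciferase reporter in which exon 7 inclusion puts luciferase in frame. Cells were seeded at 2000 cells/well, attached for 10-12 hours, then exposed to compounds for 30-36 hours at 37C before ONE-Glo luminescence.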
NPC1 prom act: activates the NPC1 promoter; Huh7 NPC1 promoter luciferase reporter, 24 h; 2.4% of 320,000 active; AID 485313; Potency, µM (doses to about 9.22 µM), inactives show top-dose activation, usual class: activators; further: % of control where 0% means no effect; nearly all actives have a fitted effect of over 60% in size
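Stable NPC1-promoter luciferase Huh7 line; cpd (DMSO) 24 h, 37 °C, 5% CO2; Amplite luciferase reagent 10 min RT; luminescence readout. qHTS format.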
ELG1 genotoxic: inducers of genotoxicity in HEK293T ELG1-luciferase cells | 1.3% of 330,000 active | Potency, µM (top dose mostly 46 µM), for the others: at the top dose activity change, positive = activation, hits mostly activators | AID 504466 | HEK293T ELG1-luciferase reporter, luminescence, 16 h; further: % of control where 0% means no effect; nearly all actives have a fitted effect of over 60% in size
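HEK293T cells expressing luciferase-tagged ELG1 were exposed to compound or DMSO vehicle for 16 hr at 37 °C and 5% CO2. Luciferase activity was then measured with ONE-Glo after 30 min at room temperature.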
Starred values were filed as active, the others as inactive; [ ] = dose if it differs, or a comment. The call rests on the fitted dose curve; in most records, active means well fitted curve in the direction sought with a large enough effect; inconclusive means small, poorly fitted or top-dose-only effect, or another doubt; inactive means no such curve, though single readings can be large; an effect the other way counts as inactive or inconclusive. Potency means the concentration at half of the fitted maximal effect.

Screening O=C(O)c1ccc(-n2nc(C(F)(F)F)c3c2CCCC3)cc1 returned Rab9 prom act 13%, ELG1 DNA repair 17%, FLuc modulator inconclusive, SMN2 splice enh 8%, NPC1 prom act -3% and ELG1 genotoxic 0%.
Screening CCN(CC)C(=O)CCCSc1nnc(Nc2ccccc2F)s1 returned Rab9 prom act 1.8µM*, ELG1 DNA repair inconclusive, FLuc modulator 17µM*, NPC1 prom act inconclusive and ELG1 genotoxic 17%.
Cc1nnc(NC(=O)CSc2ccc(-c3ccc(Cl)cc3)nn2)s1 was read as Rab9 prom act 0%, ELG1 DNA repair inconclusive, FLuc modulator inconclusive, SMN2 splice enh 13%, NPC1 prom act 17% and ELG1 genotoxic inconclusive.
For O=C(Nc1cccc(-c2cn3ccccc3n2)c1)c1cc2ccccc2oc1=O the results were Rab9 prom act inconclusive, ELG1 DNA repair inconclusive, FLuc modulator 1.5µM*, SMN2 splice enh inconclusive, NPC1 prom act inconclusive and ELG1 genotoxic 17%.
`CCc1ccc(NC(=O)C2CCN(C(=O)N3CCOc4ccccc43)CC2)cc1` gave Rab9 prom act -8%, ELG1 DNA repair -15%, FLuc modulator -1%, NPC1 prom act -3% and ELG1 genotoxic -9%.
Screening c1ccc(CCSc2ncnc3nc[nH]c23)cc1 returned Rab9 prom act inconclusive, ELG1 DNA repair 14%, FLuc modulator 15µM*, SMN2 splice enh -7%, NPC1 prom act inconclusive and ELG1 genotoxic 7%.
Screening c1ccc(-c2csc3ncnc(NCCN4CCOCC4)c23)cc1 returned Rab9 prom act -18%, ELG1 DNA repair 16µM*, FLuc modulator -1%, NPC1 prom act -5% and ELG1 genotoxic -23%.
`COC(=O)c1ccc(C)c(NC(=O)CSc2nnc3ccccn23)c1` gave Rab9 prom act -2%, ELG1 DNA repair 17%, FLuc modulator 3%, NPC1 prom act 2% and ELG1 genotoxic 1%.
Screening O=C(COC(=O)c1ccc(Br)o1)Nc1ccc(Br)cc1 returned Rab9 prom act 9%, ELG1 DNA repair 12%, FLuc modulator -1%, NPC1 prom act 3% and ELG1 genotoxic 3%.
For CCn1c(/C=N/c2nc3ccccc3n2C)nc2ccccc21 the results were Rab9 prom act 2%, ELG1 DNA repair 7%, FLuc modulator -17%, SMN2 splice enh -6%, NPC1 prom act -2% and ELG1 genotoxic -2%.
For CN(C)c1ccc(-c2ccccc2)nn1 the results were Rab9 prom act 1.6µM*, ELG1 DNA repair inconclusive, FLuc modulator 11µM*, SMN2 splice enh 16µM*, NPC1 prom act 1.6µM* and ELG1 genotoxic 8.2µM*.
CNC(=O)CSc1ncnc2c1cnn2-c1ccccc1 was read as Rab9 prom act inconclusive, ELG1 DNA repair inconclusive, FLuc modulator inconclusive, SMN2 splice enh -15%, NPC1 prom act 15% and ELG1 genotoxic 12%.
`CC(=O)Nc1cccc(NC(=O)Cc2nc(-c3ccccc3)sc2-c2ccc(C)cc2)c1` gave Rab9 prom act 8%, ELG1 DNA repair -2%, FLuc modulator 21µM*, SMN2 splice enh 15%, NPC1 prom act -3% and ELG1 genotoxic 3%.
Screening CCOc1ccc(N=CNc2ccc(OCC)cc2)cc1 returned Rab9 prom act -5%, ELG1 DNA repair 4%, FLuc modulator inconclusive, NPC1 prom act 12% and ELG1 genotoxic -1%.
`COc1cc(/C=C/C(=O)O)cc(S(=O)(=O)Nc2cc(Cl)c(Cl)cc2Cl)c1OC` gave Rab9 prom act -5%, ELG1 DNA repair 12%, FLuc modulator -17%, NPC1 prom act -1% and ELG1 genotoxic 0%.
For COC(=O)c1cc(Nc2nc3ccccc3nc2NS(=O)(=O)c2ccc(C)cc2)ccc1Cl the results were FLuc modulator 19µM* and SMN2 splice enh -2%.
COc1ccc(CNCC(O)COc2cccc3c2OC(C)(C)C3)cc1 (stereo unspecified) was read as Rab9 prom act -8%, ELG1 DNA repair 9.2µM*, FLuc modulator 2%, SMN2 splice enh -56%, NPC1 prom act -16% and ELG1 genotoxic -15%.
`N=c1c(-c2nc3ccccc3[nH]2)cc(C(=O)c2ccco2)nn1-c1ccccc1` gave Rab9 prom act -7%, ELG1 DNA repair 16µM*, FLuc modulator -4%, SMN2 splice enh -33%, NPC1 prom act -1% and ELG1 genotoxic -4%.
Cc1ccnc(NC(=O)COc2ccc3oc4c(c3c2)CCCC4)c1 was read as Rab9 prom act 5%, ELG1 DNA repair inconclusive, FLuc modulator 4.3µM*, SMN2 splice enh -21%, NPC1 prom act 17% and ELG1 genotoxic inconclusive.
Screening Cn1c(=O)c(C=Nc2ccccc2)c(O)c2ccccc21 returned Rab9 prom act 0%, ELG1 DNA repair 0%, FLuc modulator 4.3µM*, NPC1 prom act -4% and ELG1 genotoxic 0%.
Screening Cc1nonc1NC(=O)CSc1ccccn1 returned Rab9 prom act 3%, ELG1 DNA repair 4%, FLuc modulator 0%, NPC1 prom act -1% and ELG1 genotoxic -1%.
Screening Cc1ccccc1OCC(=O)NC1CCCCCCC1 returned Rab9 prom act 20%, ELG1 DNA repair inconclusive, FLuc modulator inconclusive, NPC1 prom act 15% and ELG1 genotoxic 8%.
`CC1=C(C(=O)Nc2cc(Cl)ccc2C)C(c2cccs2)n2ncnc2N1` (stereo unspecified) gave FLuc modulator -3%.
`COc1ccccc1OC(=O)CCc1nc2ccccc2s1` gave Rab9 prom act -1%, ELG1 DNA repair 16%, FLuc modulator 19µM*, SMN2 splice enh -7%, NPC1 prom act 4% and ELG1 genotoxic -5%.
For CCNC(=O)c1ccc(NS(=O)(=O)c2ccc3[nH]c(=O)[nH]c3c2)cc1 the results were Rab9 prom act 3.5µM*, ELG1 DNA repair inconclusive, FLuc modulator 15µM*, NPC1 prom act 2.2µM* and ELG1 genotoxic 7.3µM*.
`COc1ccc(-c2cn3c(n2)sc2cc(C(=O)Nc4ccc(C)cc4C)ccc23)cc1` gave FLuc modulator -1%.
O=[N+]([O-])c1cc(Cl)ccc1N1CCN(c2ccccc2O)CC1 was read as Rab9 prom act -7%, ELG1 DNA repair -23%, FLuc modulator -17%, SMN2 splice enh -16%, NPC1 prom act -2% and ELG1 genotoxic -12%.
